# Experimental data published in the supplement of paper PMC6135742.
# Structures can show the parent of a compound that is named as a salt. ± gives the standard deviation of the averaged measurements. In all, about 2,600 compounds were measured (“MBP+ mature oligodendrocyte number relative to DMSO vehicle control”: median about -0.34, highest 2% from about 13 on). Shown is part of a subset that was picked to be rich in the highest values.
# System: jimpy (Plp1 jimpy) mouse iPSC-derived oligodendrocyte progenitor cells
# Experiment: MBP+ mature oligodendrocyte number relative to DMSO vehicle control (SDs above negative control mean); higher = more surviving jimpy oligodendrocytes (rescue)
# Details: 10 µM; 3 days
# 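Also: 10 µM single dose with 3-day oligodendrocyte differentiation.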
row,Structure (SMILES),MBP+ mature oligodendrocyte number
1,Nc1n[n+]([O-])c2ccccc2[n+]1[O-] [Tirapazamine],-2.44
2,O=c1sn(-c2cccc3ccccc23)c(=O)n1Cc1ccccc1 [Tideglusib],-0.769
3,NNC(=O)CSc1nc2scc(-c3ccccc3)c2c(=O)n1-c1ccccc1,-0.637
4,OC(CCN1CCCCC1)(c1ccccc1)C1CC2C=CC1C2 (stereo unspecified) [Biperiden hydrochloride],2.59
5,OC(CCN1CCCCC1)(c1ccccc1)C1CC2C=CC1C2 (stereo unspecified) [Biperiden HCl],13.7
6,OC(CCN1CCCCC1)(c1ccccc1)C1CCCCC1 (stereo unspecified) [Trihexyphenidyl hydrochloride],-0.104
7,O=c1cc(-c2cccc3c2Sc2ccccc2S3)oc(N2CCOCC2)c1,-3.99
8,C[N+]1(C)CCC(OC(=O)C(c2ccccc2)c2ccccc2)CC1,0.467
9,C[N+]1(C)CCC(OC(=O)C(c2ccccc2)c2ccccc2)CC1 [4-DAMP methiodide],2.86
10,O=C(O)c1ccccc1 [Benzoic Acid],0.66
11,C[N+]1(C)CCC(=C(c2ccccc2)c2ccccc2)CC1 [Diphemanil Methylsulfate],19.2
12,C=C1CC[C@H](O)C/C1=C/C=C1\CCC[C@]2(C)[C@@H]([C@H](C)CCCC(C)C)CC[C@@H]12 [Vitamin D3],5.56
13,C=C1CC[C@H](O)C/C1=C/C=C1\CCC[C@]2(C)[C@@H]([C@H](C)/C=C/[C@H](C)C(C)C)CC[C@@H]12 [Vitamin D2],21.5
14,C=C1/C(=C\C=C2/CCC[C@]3(C)[C@@H]([C@H](C)/C=C/[C@H](C)C(C)C)CC[C@@H]23)C[C@@H](O)C[C@@H]1O [Doxercalciferol],8.14
15,CCCCCCCCCCCCCCSCC(=O)O [Tetradecylthioacetic acid],0.00298
16,CCCCC(F)(F)[C@@]1(O)CC[C@H]2[C@@H](CC(=O)[C@@H]2CCCCCCC(=O)O)O1 [Lubiprostone],25.2
17,CCCCC[C@H](O)/C=C/[C@H]1[C@H](O)CC(=O)[C@@H]1CCCCCCC(=O)O [Alprostadil],0.793
18,Cc1cnc(-c2cc(N3CCN(C(=O)CCS(C)(=O)=O)CC3)ncc2Cl)c(C)c1,0.184
19,CC(NCCc1ccc(O)cc1)C(O)c1ccc(O)cc1 (stereo unspecified) [Ritodrine HCl],-0.164
20,C[C@H](N[C@@H](CCc1ccccc1)C(=O)O)C(=O)N1CCC[C@H]1C(=O)O [Enalaprilat dihydrate],0.574
21,CC(C(O)c1ccc(O)cc1)N1CCC(Cc2ccccc2)CC1 (stereo unspecified) [Ifenprodil Tartrate],20.3
22,C[C@H](N[C@@H](CCc1ccccc1)C(=O)O)C(=O)N1CCC[C@H]1C(=O)O [Enalaprilat Dihydrate],-0.467
23,CC(C)(C(=O)O)c1ccc(C(O)CCCN2CCC(C(O)(c3ccccc3)c3ccccc3)CC2)cc1 (stereo unspecified) [Fexofenadine hydrochloride],0.659

row,Structure (SMILES),MBP+ mature oligodendrocyte number
1,CC(C(O)c1ccc(O)cc1)N1CCC(Cc2ccccc2)CC1 (stereo unspecified) [Ifenprodil tartrate],8.03
2,CC(C)(C)c1ccc(C(O)CCCN2CCC(C(O)(c3ccccc3)c3ccccc3)CC2)cc1 (stereo unspecified) [Terfenadine],< -3.85
3,CC(NCCc1ccc(O)cc1)C(O)c1ccc(O)cc1 (stereo unspecified) [Ritodrine hydrochloride],1.15
4,C[C@@H](CN1CCC(Cc2ccccc2)CC1)[C@@H](O)c1ccc(O)cc1 [Ro 25-6981 hydrochloride],14.6
5,CC(C)(C(=O)O)c1ccc(C(O)CCCN2CCC(C(O)(c3ccccc3)c3ccccc3)CC2)cc1 (stereo unspecified) [Fexofenadine HCl],1.53
6,CC(=Cc1ccc(C(=O)O)cc1)c1ccc2c(c1)C(C)(C)CCC2(C)C,0.539
7,O=C(/C=C/c1ccc(CN(CCO)CCc2c[nH]c3ccccc23)cc1)NO [LAQ824 (Dacinostat)],< -6.7
8,CC(C)(C)[N+]([O-])=Cc1ccc(S(=O)(=O)O)cc1S(=O)(=O)O,2.35
9,CC(C)c1cc(-c2ccc(F)c3ccccc23)nc(N)n1,6.85
10,Nc1ccc2ncnc(NCCc3ccc(Oc4ccccc4)cc3)c2c1,< -6.35
11,N#C/C(=C1/SC[C@@H](c2ccc(Cl)cc2Cl)S1)n1ccnc1 [Luliconazole],19.8
12,CC(=O)O[C@]1(C(C)=O)CC[C@H]2[C@@H]3C=C(Cl)C4=CC(=O)[C@@H]5C[C@@H]5[C@]4(C)[C@H]3CC[C@@]21C [Cyproterone Acetate],21.5
13,CC(=O)O[C@]1(C(C)=O)CC[C@H]2[C@@H]3C[C@H](C)C4=CC(=O)C=C[C@]4(C)[C@@]3(F)[C@@H](O)C[C@@]21C [Fluorometholone Acetate],10.3
14,C[C@]12CCC(=O)C=C1CC[C@@H]1[C@@H]2CC[C@@]2(C)[C@H]1CC[C@]2(O)C(=O)CO [Cortexolone],0.431
15,CC(=O)O[C@]1(C(C)=O)CC[C@H]2[C@@H]3C=C(C)C4=CC(=O)CC[C@]4(C)[C@H]3CC[C@@]21C [Megestrol Acetate],15.4
16,CC(=O)O[C@]1(C(C)=O)CC[C@H]2[C@@H]3C=C(Cl)C4=CC(=O)[C@@H]5C[C@@H]5[C@]4(C)[C@H]3CC[C@@]21C [Cyproterone acetate],3.38
17,CC(=O)OCC(=O)[C@@]1(O)CC[C@H]2[C@@H]3CCC4=CC(=O)CC[C@]4(C)[C@H]3C(=O)C[C@@]21C [Cortisone 21-acetate],-0.825
18,CC(=O)O[C@]1(C(C)=O)CC[C@H]2[C@@H]3C[C@H](C)C4=CC(=O)CC[C@]4(C)[C@H]3CC[C@@]21C [Medroxyprogesterone acetate],16.5
19,CC(=O)S[C@@H]1CC2=CC(=O)CC[C@]2(C)[C@H]2CC[C@@]3(C)[C@@H](CC[C@@]34CCC(=O)O4)[C@H]12 [Spironolactone],1.84 ± 1.7
20,CC(=O)OCC(=O)[C@@]1(O)CC[C@H]2[C@@H]3CCC4=CC(=O)CC[C@]4(C)[C@H]3C(=O)C[C@@]21C [Cortisone acetate],-0.164
21,CC(C)CCN1c2nc(Nc3cc(F)c(O)c(F)c3)ncc2N(C)C(=O)C1C (stereo unspecified),< -6.01
22,O=C(O)CP(=O)(O)O [Phosphonoacetic acid],-0.64
23,"O=C(O)c1cc(=O)c2c(Cl)cc(Cl)cc2[nH]1 [5,7-Dichlorokynurenic acid]",-0.544
